Measured values reported in PubChem BioAssay (NCI).
The panel holds about 79,000 compounds, 15% with a hit somewhere; the sample as a whole holds those more often. The source made the active and inactive calls. No stated cut-off is given here; in the data, active means growth inhibition above about 70%; inactive means the rest.

What was measured:
[1] = NCI Yeast Anticancer Drug Screen. Data for the rad52 strain (AID 147);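 further: 0% = growth of vehicle-treated control cultures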; details: S. cerevisiae rad52 mutant growth inhibition, active compounds read high
How it was run: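 The repair-mutant yeast strain was incubated with compounds, then growth was read and inhibition derived relative to vehicle.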

[2] = NCI Yeast Anticancer Drug Screen. Data for the wt1 strain (AID 149);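 further: 0% = growth of vehicle-treated wt1 cultures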; details: S. cerevisiae wt1 strain (SPY 50644) growth inhibition, active compounds read high
How it was run: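 Measured: growth of wt1 yeast under compound versus vehicle treatment, reported as inhibition.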

[3] = NCI Yeast Anticancer Drug Screen. Data for the rad50EPP+ strain (AID 151);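 further: 0% = growth of vehicle-treated control cultures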; details: S. cerevisiae rad50 mutant strain, active compounds read high
How it was run: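 Vehicle-normalised growth inhibition; rad50EPP+ yeast strain, altered in DNA damage repair, compound-treated.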

[4] = NCI Yeast Anticancer Drug Screen. Data for the mgt1 strain (AID 153); details: S. cerevisiae mgt1 mutant growth inhibition, active compounds read high
How it was run: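 Vehicle-normalized growth inhibition is determined in mgt1 yeast, a strain selected for a defined alteration in DNA repair or cell cycle control.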

[5] = NCI Yeast Anticancer Drug Screen. Data for the rad50 strain (AID 155);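 further: 0% = growth of vehicle-only cultures of the same strain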; details: S. cerevisiae rad50 strain growth inhibition, active compounds read high
How it was run: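 Growth of the mutant yeast was measured after compound exposure and referenced to vehicle-treated cultures.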

[6] = NCI Yeast Anticancer Drug Screen. Data for the mec2-1 strain (AID 157); details: S. cerevisiae mec2-1 strain, active compounds read high
How it was run: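 Mutant yeast (mec2-1) grown with compound; growth inhibition relative to vehicle control reported.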

[7] = NCI Yeast Anticancer Drug Screen. Data for the rad14 strain (AID 159);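 further: 0% = growth of vehicle-treated control cultures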; details: S. cerevisiae rad14 strain growth inhibition, active compounds read high
How it was run: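 Here, inhibition of yeast growth was measured after compound exposure, using a strain with a genetic defect in DNA damage repair and vehicle-treated cultures as the reference.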

[8] = NCI Yeast Anticancer Drug Screen. Data for the sgs1 mgt1 strain (AID 161);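 further: 0% = growth of cultures given vehicle only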; details: S. cerevisiae sgs1 mgt1 strain, active compounds read high
How it was run: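 This yeast growth screen uses a strain with defined DNA-repair lesions; compound-treated growth is compared with vehicle-treated growth.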

[9] = NCI Yeast Anticancer Drug Screen. Data for the CLN2oe strain (AID 163);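 further: 0% = growth of vehicle-only control cultures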; details: S. cerevisiae CLN2oe strain, active compounds read high
How it was run: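 Compounds are applied to yeast harbouring a defined cell-cycle control change; reduced growth compared with vehicle-treated controls gives the value.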

[10] = NCI Yeast Anticancer Drug Screen. Data for the cln2 rad14 strain (AID 165);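 further: 0% = growth equal to vehicle treated cultures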; details: S. cerevisiae cln2 rad14 strain, active compounds read high
How it was run: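 Readout is yeast growth inhibition versus vehicle-treated controls, using a strain with cln2 and rad14 alterations exposed to compound.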

[11] = NCI Yeast Anticancer Drug Screen. Data for the bub3 strain (AID 167); details: S. cerevisiae bub3 mutant strain, active compounds read high
How it was run: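 Whole-cell yeast assay. The mutant strain was incubated with compounds, and growth inhibition was determined by comparison with vehicle-treated cells.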

[12] = NCI Yeast Anticancer Drug Screen. Data for the wt2 strain (AID 169);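 further: 0% = growth of vehicle-treated yeast cultures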; details: S. cerevisiae wt2 strain growth inhibition, active compounds read high
How it was run: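 Against vehicle-treated controls, the growth of yeast exposed to each compound was compared, and the inhibition was recorded.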

[13] = NCI Yeast Anticancer Drug Screen. Data for the mlh1 strain (AID 171);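 further: 0% = growth of vehicle-treated control cultures of the same strain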; details: S. cerevisiae mlh1 strain growth inhibition, active compounds read high
How it was run: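 Measured: yeast growth. Reference: vehicle-treated controls. Organism: strain with a defined alteration affecting DNA damage repair or cell cycle control, treated with compound.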

[14] = NCI Yeast Anticancer Drug Screen. Data for the sgs1 strain (AID 173);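 further: 0% = growth of vehicle-only control cultures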; details: S. cerevisiae sgs1 mutant, active compounds read high
How it was run: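 Each compound was added to cultures of the altered yeast strain. Growth was recorded, and inhibition was derived by comparison with vehicle controls.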

[15] = NCI Yeast Anticancer Drug Screen. Data for the mlh1 rad18 strain (AID 175); details: S. cerevisiae mlh1 rad18 strain growth inhibition, active compounds read high
How it was run: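 Genetically defined yeast (DNA repair-deficient) exposed to compounds; growth inhibition determined relative to vehicle.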

[16] = NCI Yeast Anticancer Drug Screen. Data for the rad18 strain (AID 177); details: S. cerevisiae rad18 mutant growth inhibition, active compounds read high
How it was run: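 Vehicle-treated cultures served as the baseline for scoring compound-induced growth inhibition in DNA-repair-mutant yeast.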

[17] = at 5.0 µM (retest, dose inferred, filed as 0.5)
[18] = at 50.0 µM (retest, dose inferred, filed as 5.0)

Measured: growth inhibition

COc1nc2c(c(=O)n1C)N=C(c1ccccc1)[C@H](C(CC(=O)c1ccccc1)c1ccccc1)C(c1ccccc1)N2 (stereo partly specified)
active: [5]; [18] 94% | [6]; [18] 94% | [14]; at 100.0 µM 71%
inactive: [1]; at 1.2 µM -2% | [1]; at 3.7 µM 13% | [1]; at 11.0 µM 34% | [1]; at 33.0 µM 31% | [1]; at 100.0 µM 60% | [2]; at 1.2 µM -27% | [2]; at 3.7 µM -20% | [2]; at 11.0 µM -19% | [2]; at 33.0 µM 6% | [2]; at 100.0 µM 46% | [3]; at 1.2 µM -16% | [3]; at 3.7 µM -30% | [3]; at 11.0 µM -46% | [3]; at 33.0 µM -17% | [3]; at 100.0 µM -35% | [4]; at 1.2 µM -53% | [4]; at 3.7 µM -38% | [4]; at 11.0 µM -9% | [4]; at 33.0 µM 34% | [4]; at 100.0 µM 60% | [5]; at 1.2 µM 6% | [5]; at 3.7 µM 3% | [5]; [17] 65% | [5]; at 11.0 µM 5% | [5]; at 33.0 µM 21% | [5]; at 50.0 µM 52.4% | [5]; at 100.0 µM 55% | [6]; at 1.2 µM -16% | [6]; at 3.7 µM -9% | [6]; [17] 13% | [6]; at 11.0 µM -8% | [6]; at 33.0 µM -4% | [6]; at 50.0 µM 61.5% | [6]; at 100.0 µM 34% | [7]; at 1.2 µM -1% | [7]; at 3.7 µM -10% | [7]; at 11.0 µM -1% | [7]; at 33.0 µM 31% | [7]; at 100.0 µM 57% | [8]; [17] -14% | [8]; [18] 35% | [8]; at 50.0 µM 53.7% | [9]; at 1.2 µM 10% | [9]; at 3.7 µM 1% | [9]; at 11.0 µM 4% | [9]; at 33.0 µM 13% | [9]; at 100.0 µM 43% | [10]; [17] 2% | [10]; [18] -15% | [10]; at 50.0 µM 7.8% | [11]; at 1.2 µM -11% | [11]; at 3.7 µM -34% | [11]; [17] 0% | [11]; at 11.0 µM 9% | [11]; at 33.0 µM 18% | [11]; [18] 23% | [11]; at 50.0 µM 36.4% | [11]; at 100.0 µM 41% | [12]; at 1.2 µM -8% | [12]; at 3.7 µM -8% | [12]; at 11.0 µM -7% | [12]; at 33.0 µM 22% | [12]; at 100.0 µM 46% | [13]; at 1.2 µM -53% | [13]; at 3.7 µM -38% | [13]; at 11.0 µM -9% | [13]; at 33.0 µM 34% | [13]; at 100.0 µM 60% | [14]; at 1.2 µM -9% | [14]; at 3.7 µM -10% | [14]; at 11.0 µM 23% | [14]; at 33.0 µM 40% | [15]; [17] 14% | [15]; [18] 35% | [15]; at 50.0 µM 20.1% | [16]; at 1.2 µM 37% | [16]; at 3.7 µM 47% | [16]; at 11.0 µM 50% | [16]; at 33.0 µM 46% | [16]; at 100.0 µM 67%

O=C(O)c1cc2ccccc2c2c1C(=O)c1ccccc1-2
active: [1]; at 11.0 µM 74% | [1]; at 33.0 µM 96% | [1]; at 100.0 µM 94% | [2]; at 33.0 µM 94% | [2]; at 100.0 µM 94% | [4]; at 33.0 µM 95% | [4]; at 100.0 µM 95% | [5]; at 11.0 µM 77% | [5]; at 33.0 µM 95% | [5]; [18] 94% | [5]; at 50.0 µM 88.2% | [5]; at 100.0 µM 93% | [6]; at 33.0 µM 95% | [6]; [18] 96% | [6]; at 50.0 µM 91.5% | [6]; at 100.0 µM 92% | [7]; at 33.0 µM 94% | [7]; at 100.0 µM 95% | [8]; [18] 94% | [8]; at 50.0 µM 92.6% | [9]; at 33.0 µM 96% | [9]; at 100.0 µM 95% | [10]; [18] 97% | [10]; at 50.0 µM 88.8% | [11]; at 33.0 µM 95% | [11]; [18] 96% | [11]; at 50.0 µM 90.8% | [11]; at 100.0 µM 94% | [12]; at 33.0 µM 96% | [12]; at 100.0 µM 95% | [13]; at 33.0 µM 95% | [13]; at 100.0 µM 95% | [14]; at 33.0 µM 95% | [14]; at 100.0 µM 96% | [15]; [18] 97% | [15]; at 50.0 µM 90% | [16]; at 33.0 µM 95% | [16]; at 100.0 µM 94%
inactive: [1]; at 1.2 µM -3% | [1]; at 3.7 µM 21% | [2]; at 1.2 µM -4% | [2]; at 3.7 µM 16% | [2]; at 11.0 µM 47% | [3]; at 1.2 µM -23% | [3]; at 3.7 µM -36% | [3]; at 11.0 µM 10% | [3]; at 33.0 µM 47% | [3]; at 100.0 µM 67% | [4]; at 1.2 µM 11% | [4]; at 3.7 µM 20% | [4]; at 11.0 µM 43% | [5]; at 1.2 µM 4% | [5]; at 3.7 µM 19% | [5]; [17] 8% | [6]; at 1.2 µM -9% | [6]; at 3.7 µM 9% | [6]; [17] 25% | [6]; at 11.0 µM 29% | [7]; at 1.2 µM 8% | [7]; at 3.7 µM 21% | [7]; at 11.0 µM 43% | [8]; [17] 0% | [9]; at 1.2 µM 13% | [9]; at 3.7 µM 28% | [9]; at 11.0 µM 64% | [10]; [17] 45% | [11]; at 1.2 µM -1% | [11]; at 3.7 µM 7% | [11]; [17] 14% | [11]; at 11.0 µM 56% | [12]; at 1.2 µM -1% | [12]; at 3.7 µM 11% | [12]; at 11.0 µM 49% | [13]; at 1.2 µM 9% | [13]; at 3.7 µM 14% | [13]; at 11.0 µM 59% | [14]; at 1.2 µM 18% | [14]; at 3.7 µM 28% | [14]; at 11.0 µM 69% | [15]; [17] 22% | [16]; at 1.2 µM 5% | [16]; at 3.7 µM 12% | [16]; at 11.0 µM 43%
